Source: PubChem (National Center for Advancing Translational Sciences (NCATS))
Marburg entry inh = inhibitors of Marburg virus binding or cell entry; Marburg virus pseudotyped entry inhibition, cell reporter; Potency, µM (series often up to 37.8 µM), for the others: at the highest dose activity change, negative = inhibition, most hits filed as inhibitors; 300,000 tested, 1.8% active; calls by dose curve; tested in HEK293 cells; also: potency is read from the fitted curve at half-maximal effect; % is scaled to controls: 0 for no effect and ±100 for the full control effect
Cycloheximide cs = counter-screen for Shiga toxin inhibitors: cycloheximide protein synthesis inhibition | cell reporter, cycloheximide protein synthesis inhibition counterscreen | max response, % | 300,000 tested, 12% active | AID 2314; in the data active = max response mostly above about 13%, no sharp cut-off; inactive = mostly below about 14%; also: read at 38.3 µM for the half of the compounds with a filed dose; 0% is about no effect
VACV mCherry inh = vaccinia inhibition (mCherry reporter); Potency, µM (highest dose often 36.5 µM), inactives show top-dose activity change, negative = inhibition, hits mostly inhibitors; Vaccinia virus mCherry reporter infection, fluorescence; 310,000 tested, 0.63% active; calls by dose curve; tested in A549 cells; also: potency is read from the fitted curve at half-maximal effect; % is scaled to controls: 0 for no effect and ±100 for the full control effect; nearly all actives have a fitted effect of over 35% in size
VACV Venus inh = vaccinia inhibition (Venus reporter) | Vaccinia virus Venus reporter expression, fluorescence | Potency, µM (top dose mostly 36.5 µM), for inactives: at the top dose activity change, negative = inhibition, most hits filed as inhibitors | 330,000 tested, 0.46% active; calls by dose curve; tested in A549 cells; also: potency is read from the fitted curve at half-maximal effect; % is scaled to controls: 0 for no effect and ±100 for the full control effect; nearly all actives have a fitted effect of over 30% in size
Shiga inhibitor = Shiga toxin inhibition. Vero cells, Shiga toxin protein synthesis inhibition reporter. inhibition, % at 38.7 µM. 290,000 tested, 9.2% active; in the data active = inhibition mostly above about 28%, no sharp cut-off; inactive = mostly below about 43%; also: 0% is about no effect
LASV entry inh = Lassa virus entry inhibition. Potency, µM (titrated, usually from 37.9 µM), without a hit: top-dose activity change, negative = inhibition, actives largely listed as inhibitors. Lassa virus pseudotype entry inhibition, cell reporter. 300,000 tested, 1.2% active; calls by dose curve; tested in HEK293 cells; also: potency is read from the fitted curve at half-maximal effect; % is scaled to controls: 0 for no effect and ±100 for the full control effect; nearly all actives have a fitted effect of over 50% in size
* hit, by the source's call; i = inactive; ? = inconclusive; / = no result given; + = active, no number; [ ] = another dose, or the depositor's remark. The sample as a whole holds a higher share of hits than the screen did.

SMILES | Marburg entry inh | Cycloheximide cs | VACV mCherry inh | VACV Venus inh | Shiga inhibitor | LASV entry inh
CCN(C)C1CN(Cc2cn(Cc3ccc(F)cc3)nn2)S(=O)(=O)C1 (stereo not drawn) | / | / | 46.8% | 13.5% | / | /
CCOC(=O)CSc1ncc(-c2ccccc2)cn1 | 21.5% | 14.1 | / | / | 71.2 | -26.1%
CCCc1nnc(NC(=O)c2cccc(OC)c2)s1 | 14.1% | 61.8* | -13.6% | -9.4% | 73.5* | 22.4%
O=C(CSc1nnnn1-c1cccc(F)c1)NC1CC1 | 4.5% | / | -13.8% | -8.6% | / | 4.0%
Clc1cccc(Cl)c1CO/N=C/c1c(-c2ccccc2)nc2n1CCS2 | 20.6µM* | -1.9 | / | / | -6.7 | ?
CCCn1c(NC(=O)C2CCN(S(=O)(=O)c3cccs3)CC2)nc2ccccc21 | 12.6µM* | 0.1 | -25.6% | ? | -22.2 | ?
CCOC(=O)N/N=C/C(Cl)=C/c1ccccc1 | 3.1%[46.1 µM] | 37.5* | -6.3% | -8.0% | 53.8* | -4.7%
Cc1ccccc1Cn1c(=O)n(CCCC(=O)NCc2ccco2)c(=O)c2ccccc21 | -19.0% | 14.2* | -16.1% | -26.4% | 13.8 | -23.0%
O=C(Nc1ccc2nn(-c3ccccc3)nc2c1)c1cccs1 | 19.6% | 34.8* | -3.3% | 1.3% | 72.6* | 9.0%
CCOc1ccccc1CNC(=O)c1ccc(Cn2c(=O)c3cccn3c3cccnc32)cc1 | / | / | -20.2% | -17.7% | / | 3.2%[46.1 µM]
COc1cc(OC)cc(-c2nnc(SCC(=O)c3ccc([N+](=O)[O-])cc3)o2)c1 | ? | / | -18.9% | -8.9% | / | 10.8%[46.1 µM]
CC1(C)CC23C(=O)CCC(O)C2(C)CCC13 (stereo not drawn) | / | / | -3.7% | -7.0% | / | /
COc1ccc(/C=N/Nc2nc(-c3cccc(S(=O)(=O)N4CCCC4)c3)cs2)cc1OC | ? | 14.8 | -22.2% | -14.3% | + | -9.0%
CC(C)CNC(=O)COC(=O)c1cc(Cl)cc(Cl)c1N | -4.1% | -3.0 | -14.0% | -14.1% | 7.2 | -26.1%
c1ccc(-c2nc3ccccc3nc2-c2ccccn2)nc1 | -14.1% | -0.5 | / | / | 12.1 | 3.1%
CCc1ccc(OCCNC(=O)c2ccccc2SCc2ccc(F)cc2)cc1 | ? | -2.4 | ? | -25.2% | 0.9 | ?
COc1cc(C(=O)NCCCCc2ccccc2)cc(OC)c1OC | / | -1.0 | / | / | -10.9 | /
CCCCCCCCc1nnc(N)s1 | ? | 11.9* | -2.8% | -21.4% | 6.8 | ?
CCOc1ccc(CC(=O)N/N=C/c2cccnc2)cc1 | -15.4% | -1.6 | -22.4% | -10.5% | -6.5 | ?
COc1ccc(CCc2nnc(CCC(=O)NCC3CCCO3)o2)cc1 (stereo not drawn) | -2.5%[46.1 µM] | 7.0 | -11.1% | -12.1% | 12.8 | -22.5%[46.1 µM]
Nc1ccc(N=Nc2ccc(N)cc2)cc1 | / | 33.0* | / | / | 96.0 | /
Cc1c(NC(=O)C(C)OC(=O)c2ccc(NC(=O)CC#N)cc2)c(=O)n(-c2ccccc2)n1C (stereo not drawn) | 8.7%[46.1 µM] | / | -15.0% | -1.3% | / | 7.9%
Cc1cc(SCCOc2ccccc2)nc(N)n1 | ? | 28.3* | -18.6% | -15.9% | 80.0* | 0.2%
COc1cccc(-c2n[nH]c3c2CCC3)c1 | -24.6%[46.1 µM] | 21.6* | i | -14.2% | 52.5 | 19.8%[46.1 µM]
C(=N\Nc1ncnc2sc3c(c12)CCC3)/c1ccncc1 | ? | -7.4 | 11.2µM* | 10µM* | -33.7 | -3.1%
SMILES | Marburg entry inh | Cycloheximide cs | VACV mCherry inh | VACV Venus inh | Shiga inhibitor | LASV entry inh
Cc1ccc(CNC(=O)CSc2cc(C)[nH]c(=O)n2)cc1 | / | / | -12.3% | 3.0% | / | -0.8%[46.1 µM]
O=C(CCc1nnc(-c2ccsc2)o1)N1CCc2c(Cl)cccc2C1 | / | 30.2* | -13.2% | -5.3% | 104.4* | /
COCCNCCCOc1ccc(Cl)cc1Br | / | -2.0 | -13.6% | -8.5% | -4.4 | /
Cc1nc(-c2ccc(NC(=O)c3ccc(Br)o3)cc2)cs1 | ? | 55.8* | -5.1% | -9.7% | 114.5* | ?
Cc1cccc(C)c1-n1ncc(C(=O)NC2CCCC2)c1C1CCN(C(=O)OC(C)(C)C)CC1 | / | / | 11.6% | -6.0% | / | -0.7%[46.1 µM]
Cc1ccc(N2C(=NC(=O)c3ccccc3)SC3CS(=O)(=O)CC32)cc1 (stereo not drawn) | 26.2%[46.1 µM] | -1.8 | -0.5% | -15.5% | -22.3 | ?
O=C(NCCC1=CCCCC1)c1ccc(Br)o1 | ? | 28.4* | -4.3% | -10.7% | 84.5* | -5.2%
CCOC(=O)c1ccc(N=C2SC(C(=O)Nc3ccccc3)CC(=O)N2C)cc1 (stereo not drawn) | / | / | -9.9% | -2.0% | / | 16.0%[46.1 µM]
Cc1nnc(NC(=O)C2CCN(C(=O)c3ccco3)CC2)s1 | -0.8%[46.1 µM] | -1.8 | -0.9% | -10.0% | -10.7 | 0.5%[46.1 µM]
CCOC(=O)/C(C#N)=C\c1ccco1 | -0.7% | -1.8 | / | / | -11.9 | 3.4%
